Measured values taken from PubChem BioAssay (NCI).
About 83,000 compounds went through this panel and 20% of them were active in at least one assay; those are over-represented in the sample as a whole.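 Treatment: one concentration, 48 hours, 96-well format. Scoring: percent growth, with anything below 10 considered active.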 The source made the active and inactive calls.

test system: T-47D breast; assay: NCI-60 one-dose screen, 48 h (100 = growth as untreated, 0 = no growth, -100 = all killed); conditions: 10 µM unless noted
Procedure: Growth inhibition of the T-47D human tumor cell line is measured as a screen for anti-cancer activity. Cells are grown in 96 well plates and exposed to the test compound for 48 hours. Compounds are tested at a single concentration, which is 10^-5 M for most compounds. The reported endpoint is percent growth (GI% or GIPRCNT), where numbers from 0 - 100% represent growth inhibition, and numbers from -100% - 0 represent cell death. For example, a value of 40 represents 60% growth inhibition. A value of 0 means no net growth occurred over the course of the experiment. A value of -40 indicates 40% of cells at the beginning of the experiment died by the end of the experiment. A value of -100 means all cells are dead at the end of the experiment.
NCI-60 Human Tumor Cell Lines Screen was performed using the standard one-dose NCI protocol, which is described in more detail at https://dtp.cancer.gov/discovery_development/nci-60/default.htm.
Compounds with GIPRCNT values below 10 were considered active. Activity score was based on GIPRCNT using the following formula: […]
Score is 0 for GIPRCNT values of 100 or above, 50 for GIPRCNT values of 0, and 100 for GIPRCNT values of -100.

Structure (SMILES) | growth
CCN1CCN(Cc2cn(-c3ccc(S(N)(=O)=O)cc3)nn2)CC1 | 105% (inactive)
CN1CCN(Cc2ccc(NC(=O)c3cncc(C#Cc4cnc5ccc(NCCCO)nn45)c3)cc2C(F)(F)F)CC1 | 1.95% (active)
C=C(C)[C@@H]1CC[C@]2(COC)CC[C@]3(C)[C@H](CC[C@@H]4[C@@]5(C)CCCNC(C)(C)[C@@H]5CC[C@]43C)[C@@H]12 | 54.1% (inactive)
N#Cc1c(Nc2ccccc2)nn2c(-c3ccc([N+](=O)[O-])cc3)ccnc12 | 110% (inactive)
CC(=O)N1N=C(c2cccc(-n3cccc3)c2)CC1c1cccc(F)c1 (stereo not given) | 89% (inactive)
CNCc1cccc2c1OCCCCCCC(C)(O)CC(C)(C)S(=O)(=O)c1ccc(cc1)-c1cnc(N)c(n1)C(=O)N2 (stereo not given) | 56.1% (inactive)
O=C(CCn1c[n+](CC(=O)c2ccc(-c3ccccc3)cc2)c2ccccc21)Nc1cccc2cccnc12 | 21.6% (inactive)
CNC(=O)c1cc(-c2ccc(NC(=S)Nc3cc(C(F)(F)F)cc(C(F)(F)F)c3)cc2)nc2cccnc12 | 85.1% (inactive)
COc1ccc(/C=C/C(=O)c2cc(S(N)(=O)=O)c(OC)cc2OC)cc1 | 50.3% (inactive)
COc1ccc(C(=O)CSc2nc3c(c(Nc4ccc(S(N)(=O)=O)cc4)n2)CCCC3)cc1 | 71.3% (inactive)
CCn1c(SCC(=O)Nc2cccc(C(=O)/C=C/c3ccccc3Cl)c2)nc2ccccc2c1=O | 81.3% (inactive)
Cc1ccc2sc3c(c2c1)OC(N)=C(C#N)C3c1ccc(Cl)cc1 (stereo not given) | 56.6% (inactive)
CC1(C)[C@@H](O)CC[C@]2(C)[C@H]3CC[C@@H]4[C@H]5[C@H](C(=O)/C=C\c6ccc([N+](=O)[O-])cc6)CC[C@]5(O)CC[C@@]4(C)[C@]3(C)CC[C@@H]12 | 57.7% (inactive)
CNC(=O)c1c(NC(=O)c2ccccc2C(F)(F)F)sc2c1CCC(=O)C2 | 9.8% (active)
COC(=O)c1[nH]nc2c1C1(C(=O)N(C)c3ccccc31)C(C#N)=C(N)O2 (stereo not given) | 108% (inactive)
COc1cc(Cn2cc3c(c2)-c2onc(CN4CCOCC4)c2CC3)cc(OC)c1OC | 79.3% (inactive)
Cc1ccc(NC(=O)c2ccc(CN3CCN(C)CC3)cc2)cc1Oc1ccc(-c2[nH]nc3ncnc(N)c23)cc1 | 81.4% (inactive)
O=C1[C@@H]2Cc3c([nH]c4ccccc34)[C@H](c3c(Cl)cccc3Cl)N2C(=O)CN1C1CCN(CC2CCCCC2)CC1 | 61% (inactive)
C[C@@H](Nc1c(C#N)cnc2ccc(-c3cnc(Cl)c(NS(C)(=O)=O)c3)cc12)c1ccccc1 | 0.239% (active)
CN1CCC(n2cc(Nc3ncc4c(=O)n(-c5c(Cl)cccc5Cl)cc(Br)c4n3)cn2)CC1 | 37% (inactive)

Structure (SMILES) | growth
CCNC(=O)N1CCc2cc(OC)c(OCCc3ccc(OC)nc3)cc2C1c1ccc(C)cc1C (stereo not given) | 61% (inactive)
O=C(CNc1nc(-c2cccc([N+](=O)[O-])c2)cs1)Nc1cccc(Cl)c1 | 100% (inactive)
O=C(c1ccc(O)cc1)[C@@H]1CN[C@@]2(C(=O)Nc3ccccc32)[C@H]1c1ccc(F)cc1 | 99.3% (inactive)
N=c1c2cc(-c3ccccc3)oc2ncn1/N=C/c1ccc(Br)cc1 | 79.6% (inactive)
O=C(Nc1ccc(F)c(F)c1)c1cc(-c2ccc(F)cc2F)ccc1O | 3.6% (active)
O=C(O)c1ccc(-n2cc(CNc3cc(F)c(F)c(F)c3)c(-c3ccc(F)cc3)n2)cc1 | 85.5% (inactive)
N#Cc1cccc(/C(N)=N/C(N)=N/c2nc3ccccc3s2)c1 | 34.1% (inactive)
CNC(=O)c1cc(-n2ccc3cc(NC(=O)Nc4ccc(N5CCOCC5)c(C(F)(F)F)c4)ccc32)ccn1 | 47% (inactive)
COc1ccccc1N1CCN(C2=CC(=O)C(C)=C(C)C2=O)CC1 | 91.1% (inactive)
O=C(Nc1nonc1-c1ccccc1)c1ccc(C(F)(F)F)cc1 | 76% (inactive)
COc1ccc(-n2c(SCc3nnc(NC(=O)c4ccc(Br)cc4)s3)nc3cc(OC)c(OC)cc3c2=O)cc1 | 112% (inactive)
NC(N)=Nc1ccc(Oc2cccc(Oc3ccc(Cl)c(C(F)(F)F)c3)c2)cn1 | 8.88% (active)
c1ccc(C(c2nc3ncncc3[nH]2)N2CSc3nc4ncncc4n3C2)cc1 (stereo not given) | 34.4% (inactive)
COc1ccc(/C=C(/C)c2ccc3ccc(OC)cc3[o+]2)c(O)c1 | 69.7% (inactive)
C=C=COc1cccc(/C(N)=N/C(N)=N/c2nc3ccccc3s2)c1 | 63.1% (inactive)
O=S(=O)(NCCNc1nccc(-n2cnc3ccccc32)n1)c1ccc(Cl)cc1 | 97.1% (inactive)
CS(=O)(=O)Nc1cc(-c2ccc3ncc(C#N)c(NCc4cccc(F)c4)c3c2)cnc1Cl | 0.599% (active)
O=S(=O)(Oc1ccc(-c2nnc(Nc3ccccc3)s2)cc1)C(F)(F)C(F)(F)C(F)(F)C(F)(F)C(F)(F)C(F)(F)F | 104% (inactive)
C#C[C@]1(O)CC[C@H]2[C@@H]3CC=C4c5sc(-c6cccc(O)c6)nc5CC[C@]4(C)[C@H]3CC[C@@]21C | 1.25% (active)
Nc1nc(Nc2ccccc2SSc2ccccc2Nc2nc(N)nc(-c3ccc4ccccc4c3)n2)nc(-c2ccc3ccccc3c2)n1 | 74.9% (inactive)
